For ten molecules, growth inhibition results are on record in PubChem BioAssay (NCI).

Each structure is given as a SMILES string. About 79,000 compounds went through this panel and 15% of them were active in at least one assay; those are over-represented in the sample as a whole. Values without a mark were called inactive. Calls of active or inactive are those of the source. No stated cut-off is given here; in the data, active means growth inhibition above about 70%; inactive means the rest.

A short description of assay [1]: NCI Yeast Anticancer Drug Screen. Data for the rad50 strain (AID 155).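 Further: 0% = growth of vehicle-only cultures of the same strain.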 The conditions noted are these: S. cerevisiae rad50 strain growth inhibition, stronger effect = higher value. Put shortly:
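A DNA repair-deficient yeast mutant serves as the test organism; compound-induced growth inhibition is calculated against vehicle-treated cells.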

A short description of assay [2]: NCI Yeast Anticancer Drug Screen. Data for the mec2-1 strain (AID 157). The conditions noted are these: S. cerevisiae mec2-1 strain, stronger effect = higher value. Put shortly:
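Mutant yeast (mec2-1) grown with compound; growth inhibition relative to vehicle control reported.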

Assay [3] is described as follows: NCI Yeast Anticancer Drug Screen. Data for the sgs1 mgt1 strain (AID 161).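 Further: 0% = growth of cultures given vehicle only.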 The conditions noted are these: S. cerevisiae sgs1 mgt1 strain, stronger effect = higher value. Put shortly:
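Yeast cells carrying a defined DNA-repair defect were exposed to test compounds. Growth inhibition was measured relative to vehicle-treated controls.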

Assay [4] is described as follows: NCI Yeast Anticancer Drug Screen. Data for the cln2 rad14 strain (AID 165).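 Further: 0% = growth equal to vehicle treated cultures.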 The conditions noted are these: S. cerevisiae cln2 rad14 strain, stronger effect = higher value. Put shortly: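 Readout is yeast growth inhibition versus vehicle-treated controls, using a strain with cln2 and rad14 alterations exposed to compound.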
The nature of assay [5]: NCI Yeast Anticancer Drug Screen. Data for the bub3 strain (AID 167). The conditions noted are these: S. cerevisiae bub3 mutant strain, stronger effect = higher value. In a few lines: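 Inhibition values come from growth of compound-treated mutant yeast normalised to vehicle-treated controls.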
Assay [6] can be described thus: NCI Yeast Anticancer Drug Screen. Data for the mlh1 rad18 strain (AID 175). The conditions noted are these: S. cerevisiae mlh1 rad18 strain growth inhibition, stronger effect = higher value. Put shortly: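 Genetically defined yeast (DNA repair-deficient) exposed to compounds; growth inhibition determined relative to vehicle.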
Where [7] appears, read: at 5.0 µM (retest, dose inferred, filed as 0.5).
The mark [8] stands for this setting: at 50.0 µM (retest, dose inferred, filed as 5.0).

In the case of `CSc1nc(NC2OC(CO)C(O)C(O)C2O)c(Cl)c(=O)[nH]1` (stereo not given), the growth inhibition was -1% in assay [1] (setting [7]); -1% in assay [1] (setting [8]); 42.1% in assay [1] (at 50.0 µM); 0% in assay [2] (setting [7]); -1% in assay [2] (setting [8]); 4.45% in assay [2] (at 50.0 µM). The growth inhibition in assay [3] (setting [7]) is -2%; in assay [3] (setting [8]), 0%; in assay [3] (at 50.0 µM), 12.4%; in assay [4] (setting [7]) it was 1%; in assay [4] (setting [8]), -2%; in assay [4] (at 50.0 µM), -3.85%. Besides, the growth inhibition in assay [5] (setting [7]) was -1%; in assay [5] (setting [8]) it was 4%; in assay [5] (at 50.0 µM), -1.4%; in assay [6] (setting [7]), 2%; in assay [6] (setting [8]) it was -1%; in assay [6] (at 50.0 µM), 1.05%.
`Cc1cc(Br)c(NC(=O)CBr)cc1C`: the growth inhibition in assay [1] (setting [7]) was -1%; in assay [1] (setting [8]), 95% (active); in assay [1] (at 50.0 µM) it was 42.3%; in assay [2] (setting [7]) it was -3%; in assay [2] (setting [8]), 97% (active); in assay [2] (at 50.0 µM), 73.3% (active). In addition, the growth inhibition in assay [3] (setting [7]) is -1%; in assay [3] (setting [8]) it was 97% (active); in assay [3] (at 50.0 µM), 72% (active); in assay [4] (setting [7]), -2%; in assay [4] (setting [8]), 94% (active); in assay [4] (at 50.0 µM), 46.9%. For the same molecule, the growth inhibition is -1% in assay [5] (setting [7]); 96% (active) in assay [5] (setting [8]); 40.5% in assay [5] (at 50.0 µM); -2% in assay [6] (setting [7]); 96% (active) in assay [6] (setting [8]); 81.5% (active) in assay [6] (at 50.0 µM).
As for `C/C(=N\NC(=S)Nc1ccc(Cl)cc1)c1nc2ncccc2[nH]1`, the growth inhibition in assay [1] (setting [7]) is 3%; in assay [1] (setting [8]) it was 98% (active); in assay [1] (at 50.0 µM), 89.8% (active); in assay [2] (setting [7]) it was -6%; in assay [2] (setting [8]), 98% (active); in assay [2] (at 50.0 µM), 90.2% (active). The growth inhibition in assay [3] (setting [7]) was 0%; in assay [3] (setting [8]) it was 96% (active); in assay [3] (at 50.0 µM), 85.2% (active); in assay [4] (setting [7]) it was -38%; in assay [4] (setting [8]), 99% (active); in assay [4] (at 50.0 µM) it was 87.9% (active). Moreover, the growth inhibition in assay [5] (setting [7]) is -28%; in assay [5] (setting [8]), 95% (active); in assay [5] (at 50.0 µM) it was 90.1% (active); in assay [6] (setting [7]), -1%; in assay [6] (setting [8]), 98% (active); in assay [6] (at 50.0 µM) it was 85.4% (active).
Consider `CC(=O)/C=N/Nc1ccccc1`, for which the growth inhibition in assay [1] (setting [7]) is 15%; in assay [1] (setting [8]), 20%; in assay [1] (at 50.0 µM) it was 42.1%; in assay [2] (setting [7]) it was 3%; in assay [2] (setting [8]), 7%; in assay [2] (at 50.0 µM) it was 3.5%. The growth inhibition is -9% in assay [3] (setting [7]); 11% in assay [3] (setting [8]); 33% in assay [3] (at 50.0 µM); 0% in assay [4] (setting [7]); -8% in assay [4] (setting [8]); -9.5% in assay [4] (at 50.0 µM). In addition, the growth inhibition was -1% in assay [5] (setting [7]); 3% in assay [5] (setting [8]); 7.2% in assay [5] (at 50.0 µM); 14% in assay [6] (setting [7]); 32% in assay [6] (setting [8]); 58.6% in assay [6] (at 50.0 µM).
`CC1(C)CC[C@]2(C(=O)O)CC[C@]3(C)C(=CC[C@@H]4[C@@]5(C)C[C@H](O)[C@H](O)[C@@](C)(C(=O)O)[C@@H]5CC[C@]43C)[C@@H]2C1`: the growth inhibition in assay [1] (setting [7]) is 100% (active); in assay [1] (setting [8]), 99% (active); in assay [1] (at 50.0 µM), 91.2% (active); in assay [2] (setting [7]), 100% (active); in assay [2] (setting [8]) it was 100% (active); in assay [2] (at 50.0 µM) it was 94.1% (active). For the same molecule, the growth inhibition is 99% (active) in assay [3] (setting [7]); 99% (active) in assay [3] (setting [8]); 92.7% (active) in assay [3] (at 50.0 µM); 99% (active) in assay [4] (setting [7]); 99% (active) in assay [4] (setting [8]); 92% (active) in assay [4] (at 50.0 µM). The growth inhibition is 99% (active) in assay [5] (setting [7]); 99% (active) in assay [5] (setting [8]); 92% (active) in assay [5] (at 50.0 µM); 100% (active) in assay [6] (setting [7]); 100% (active) in assay [6] (setting [8]); 88.7% (active) in assay [6] (at 50.0 µM).
As for `O=c1c(-c2ccccc2)coc2cc(O)ccc12`, the growth inhibition in assay [1] (setting [7]) is -14%; in assay [1] (setting [8]), 8%; in assay [1] (at 50.0 µM), 60.6%; in assay [2] (setting [7]), 5%; in assay [2] (setting [8]) it was 23%; in assay [2] (at 50.0 µM), 36.9%. In addition, the growth inhibition in assay [3] (setting [7]) is -6%; in assay [3] (setting [8]), 16%; in assay [3] (at 50.0 µM), 63.3%; in assay [4] (setting [7]), -12%; in assay [4] (setting [8]) it was -12%; in assay [4] (at 50.0 µM) it was 18.1%. Besides, the growth inhibition in assay [5] (setting [7]) was -25%; in assay [5] (setting [8]) it was 34%; in assay [5] (at 50.0 µM), 75.8% (active); in assay [6] (setting [7]), -3%; in assay [6] (setting [8]), 12%; in assay [6] (at 50.0 µM), 4.9%.
For the molecule `CC(=O)C1CCCCC1/C=C/[N+](=O)[O-]` (stereo not given), the growth inhibition in assay [1] (setting [7]) is 23%; in assay [1] (setting [8]) it was 93% (active); in assay [1] (at 50.0 µM), 99.5% (active); in assay [2] (setting [7]) it was 16%; in assay [2] (setting [8]), 74% (active); in assay [2] (at 50.0 µM) it was 99.7% (active). Further, the growth inhibition in assay [3] (setting [7]) is 25%; in assay [3] (setting [8]), 93% (active); in assay [3] (at 50.0 µM), 99.1% (active); in assay [4] (setting [7]), 6%; in assay [4] (setting [8]), 27%; in assay [4] (at 50.0 µM), 99% (active). The growth inhibition in assay [5] (setting [7]) is 30%; in assay [5] (setting [8]), 91% (active); in assay [5] (at 50.0 µM), 99.5% (active); in assay [6] (setting [7]), 42%; in assay [6] (setting [8]), 97% (active); in assay [6] (at 50.0 µM), 99.2% (active).
Turning to `O=C1C(Sc2ccc3ccccc3c2)=C(Sc2ccc3ccccc3c2)C(=O)c2ccccc21`, the growth inhibition in assay [1] (setting [7]) is 34%; in assay [1] (setting [8]), 90% (active); in assay [1] (at 50.0 µM), 94.2% (active); in assay [2] (setting [7]), 21%; in assay [2] (setting [8]), 94% (active); in assay [2] (at 50.0 µM), 99% (active). Also, the growth inhibition in assay [3] (setting [7]) is 36%; in assay [3] (setting [8]) it was 93% (active); in assay [3] (at 50.0 µM), 98.9% (active); in assay [4] (setting [7]), 7%; in assay [4] (setting [8]), 89% (active); in assay [4] (at 50.0 µM) it was 98.3% (active). Besides, the growth inhibition in assay [5] (setting [7]) was 71% (active); in assay [5] (setting [8]), 90% (active); in assay [5] (at 50.0 µM) it was 98.9% (active); in assay [6] (setting [7]), 16%; in assay [6] (setting [8]) it was 89% (active); in assay [6] (at 50.0 µM), 96.8% (active).
For `O=C(Nc1ccc(Cl)cc1)c1cccc([N+](=O)[O-])c1O`, the growth inhibition in assay [1] (setting [7]) was 9%; in assay [1] (setting [8]), 13%; in assay [1] (at 50.0 µM) it was 32.8%; in assay [2] (setting [7]), 5%; in assay [2] (setting [8]), 11%; in assay [2] (at 50.0 µM) it was -8.45%. The growth inhibition in assay [3] (setting [7]) was 8%; in assay [3] (setting [8]), 11%; in assay [3] (at 50.0 µM), 70.8% (active); in assay [4] (setting [7]), -3%; in assay [4] (setting [8]) it was 34%; in assay [4] (at 50.0 µM) it was -22%. In addition, the growth inhibition in assay [5] (setting [7]) was 6%; in assay [5] (setting [8]), 10%; in assay [5] (at 50.0 µM), -5%; in assay [6] (setting [7]), 7%; in assay [6] (setting [8]), 16%; in assay [6] (at 50.0 µM), 11.2%.
Take `COC(=O)Cc1cn[nH]c1C(=O)OC`: the growth inhibition in assay [1] (setting [7]) is -147%; in assay [1] (setting [8]), 8%; in assay [1] (at 50.0 µM) it was 9.2%; in assay [2] (setting [7]), -51%; in assay [2] (setting [8]), -45%; in assay [2] (at 50.0 µM), 0.7%. The growth inhibition in assay [3] (setting [7]) is -65%; in assay [3] (setting [8]) it was -48%; in assay [3] (at 50.0 µM), 1.7%; in assay [4] (setting [7]) it was -66%; in assay [4] (setting [8]) it was -52%; in assay [4] (at 50.0 µM), 29.6%. For the same molecule, the growth inhibition in assay [5] (setting [7]) is -68%; in assay [5] (setting [8]), -54%; in assay [5] (at 50.0 µM), -15.2%; in assay [6] (setting [7]) it was -117%; in assay [6] (setting [8]), -94%; in assay [6] (at 50.0 µM), 9.75%.
